This is a sample that favours compounds with a hit; in the whole collection about 2.6% have one here.
KKLEB tox = CF airway cell cytotoxicity counter-screen; KKLEB CF airway cells viability, ATPlite luminescence, overnight; hits give low values; cells stimulated with P. aeruginosa culture filtrate; activity change (cytotoxicity), % at 5 µM; 360,000 compounds, 0.36% hits;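 active = corrected activity change at or below -50% at 5 µM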
Peg3 prom inh-1 = inhibitors of Peg3 promoter | HeLa PEG-Prom luciferase reporter, luminescence, overnight | inhibition, % at 20 µM | 360,000 compounds, 1.7% hits | AID 588405;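 active = inhibition of at least 50% at 20 µM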
Shn3 3UTR inh = Schnurri-3 reporter inhibition in Clone20 osteoblasts; Clone20 osteoblast Shn3 3'UTR firefly luciferase, 24 h; inhibition, % at 12.5 µM; 360,000 compounds, 0.52% hits; AID 588674;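 active = mean inhibition of at least 75% with every replicate also reaching 75%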
HIF-2a inh = HIF-2a inhibition. 786-0 RCC cells HIF-2a reporter, luciferase luminescence, overnight. inhibition, % at 18.8 µM. 360,000 compounds, 0.72% hits;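 active = inhibition of the luminescence signal of 40% or more relative to plate controls, in a single-dose primary screen at 18.75 µM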
CF NFkB inh = blocks PAF-induced NF-kB reporter in cystic fibrosis cells. KKLEB NF-kB-GFP reporter, GFP fluorescence overnight. 360,000 compounds, 0.86% hits. inhibition, % at 5 µM;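 active = at least 50% inhibition at 5 µM, scaled per plate between neutral and stimulator controls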;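 also: PAF is a Pseudomonas aeruginosa culture filtrate used as stimulus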
Peg3 prom inh-2 = confirmation of Peg3 promoter inhibitors; inhibition, % at 20 µM; shares compounds with Peg3 prom inh-1; 1,300 compounds, 84% hits; HeLa PEG-Prom luciferase reporter, luminescence, overnight;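 active = at 20 µM dose, 40% or more inhibition averaged across four replicates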
Of the large screens only hits and unclear results are named; the others gave an inactive call (follow-up assays come after a bar, where shown); ! = not confirmed by another sample.

COCc1ccc(CN2CCC(C(=O)Nc3cccc(-c4cccc(Cl)c4)c3)CC2)o1	Peg3 prom inh-1 103.4 | Peg3 prom inh-2 99.0
COc1ccc(CN(C)C(=O)c2cc(-c3ccccc3)nc3ccc(C)cc23)c(OC)c1OC	Peg3 prom inh-1 59 | Peg3 prom inh-2 60
O=C(CCCN1C(=O)/C(=C/c2ccccc2Cl)SC1=S)NNC(=O)c1ccccc1Cl	Peg3 prom inh-1 60, HIF-2a inh 93 | Peg3 prom inh-2 68
CC(=O)N/C(=C\c1ccc(Br)s1)C(=O)O	none
O=C(Nc1ccccc1C(=O)Nc1nnc(C(F)(F)F)s1)c1ccccc1	KKLEB tox -53, Peg3 prom inh-1 59 | Peg3 prom inh-2 87
CC(=O)NC(Cc1ccc(F)c(F)c1)C(=O)NC1CCN(S(=O)(=O)c2ccc(C)cc2)CC1 (stereo unspecified)	none
c1ccc2nc3c(cc2c1)CCCCC3	none
O=C(O)c1ccc(Sc2nnnn2-c2ccccc2)c([N+](=O)[O-])c1	none
CC(C)NC[C@@H](O)COc1ccc(CC(N)=O)cc1	none
CCC1CCCCN1S(=O)(=O)c1ccc(C(=O)N(CCCN(C)C)c2nc3cc4c(cc3s2)OCO4)cc1 (stereo unspecified)	Peg3 prom inh-1 58.8 | Peg3 prom inh-2 70.3
CCOC(=O)N1CCN(S(=O)(=O)c2ccc(C(=O)Nc3nc4ccc(F)cc4s3)cc2)CC1	Peg3 prom inh-1 55 | Peg3 prom inh-2 inactive
CN(C)CCCN(C(=O)c1ccc(S(=O)(=O)N(C)Cc2ccccc2)cc1)c1nc2cc3c(cc2s1)OCO3	Peg3 prom inh-1 68 | Peg3 prom inh-2 89
COc1ccc(OCC(=O)OC2CCCN(C)C2)cc1 (stereo unspecified)	none
CCOC(=O)C1=C(COCCN)NC(C)=C(C(=O)OC)C1c1ccccc1Cl (stereo unspecified)	Peg3 prom inh-1 68.7! | Peg3 prom inh-2 88.7
O=C(Nc1ccccc1)c1nc[nH]c1C(=O)NCCCNC(=O)c1[nH]cnc1C(=O)Nc1ccccc1	Peg3 prom inh-1 63 | Peg3 prom inh-2 46
CCOC(=O)C1CCN(c2cc3c(cc2NC(=O)c2ccccc2OCC)n(C)c(=O)n3C)CC1	Peg3 prom inh-1 51.4 | Peg3 prom inh-2 45.4
COc1cc(-c2cc(C(=O)Nc3cc(S(=O)(=O)N4CCOCC4)ccc3C)c3ccccc3n2)cc(OC)c1OC	Peg3 prom inh-1 53 | Peg3 prom inh-2 53
CC(=O)COc1cc2c(-c3cc4ccccc4o3)cc(=O)oc2cc1C	Peg3 prom inh-1 56.4 | Peg3 prom inh-2 inactive
COc1ccc(CNCCC(c2ccccc2)c2ccc(OC(C)C)cc2)cc1OC (stereo unspecified)	Peg3 prom inh-1 101 | Peg3 prom inh-2 97
CCCCOc1ccc2c(c1)/C(=C(\C(Cl)=C(Cl)Cl)[N+](=O)[O-])N2	none
CC1=CC(C)(C)Nc2ccc(Cc3ccc4c(c3)C(C)=CC(C)(C)N4)cc21	none
CCCCn1c(N)c(N(CC(C)C)C(=O)c2cc(Br)c(Br)s2)c(=O)[nH]c1=O	Peg3 prom inh-1 81.2 | Peg3 prom inh-2 41.4
CC1CCN(c2nc3ccc(C(=O)O)cc3s2)CC1	Peg3 prom inh-1 106, HIF-2a inh 89 | Peg3 prom inh-2 87
COCOc1cccc(CN2CCC2(C)C(=O)Nc2ccc3c(c2)OCO3)c1 (stereo unspecified)	none
Fc1c(F)c(F)c(/C=N/NC(=S)Nc2cccnc2)c(F)c1F	Peg3 prom inh-1 101.0 | Peg3 prom inh-2 43.7
COc1ccc(/C=C2\SC(=S)N(CCCC(=O)NNC(=O)c3ccccc3O)C2=O)cc1	Peg3 prom inh-1 71, HIF-2a inh 90 | Peg3 prom inh-2 72
COc1ccc(-c2nn(-c3ccccc3)cc2/C=N/Nc2ccc3ccccc3n2)cc1OC	none
COc1ccccc1NC(=O)c1cc(-c2cc(OC)c(OC)c(OC)c2)nc2ccccc12	Peg3 prom inh-1 54 | Peg3 prom inh-2 74
O=C(NCC1CCCO1)Nc1cc(Cl)cc(Cl)c1 (stereo unspecified)	none
CCC(C)n1cnc2c(c1=O)c1nc3ccccc3nc1n2-c1ccc2c(c1)OCCO2 (stereo unspecified)	Peg3 prom inh-1 56 | Peg3 prom inh-2 inactive
COc1ccc(/C=C/C(=O)NC(=S)NCc2ccccc2)cc1OC	none
Cc1ccc(-c2csc3ncnc(SCC(N)=O)c23)cc1	none
Cc1cccc(Cn2ccc(NC(=O)c3ccc4c(c3)OCO4)n2)c1	none
COc1cccc(CN2CCC(CO)(CC3CCCCO3)CC2)c1 (stereo unspecified)	none
CCOc1cccc2sc(N(CCN(C)C)C(=O)/C=C/c3cccs3)nc12	none
